# According to paper PMC7862700, “An all-to-all approach to the identification of sequence-specific readers for epigenetic DNA modifications on cytosine”:
# Columns and labels:
# Assay in all cases: DAPPL (digital affinity profiling via proximity ligation, sequencing); 10 mM Tris-HCl pH 7.5, 50 mM NaCl, 1 mM DTT, 4% glycerol, room temperature, 30 min; GST-TFs on glutathione beads, 16-mer random dsDNA library, 0.1% formaldehyde crosslink after washing; high values mean tight binding
# FEV = molecular target: T1, FEV (Homo sapiens, UniProt Q99581 1-238); details: protein: recombinant; tags: N-terminal GST; dsDNA, one strand shown
# T1 sequence: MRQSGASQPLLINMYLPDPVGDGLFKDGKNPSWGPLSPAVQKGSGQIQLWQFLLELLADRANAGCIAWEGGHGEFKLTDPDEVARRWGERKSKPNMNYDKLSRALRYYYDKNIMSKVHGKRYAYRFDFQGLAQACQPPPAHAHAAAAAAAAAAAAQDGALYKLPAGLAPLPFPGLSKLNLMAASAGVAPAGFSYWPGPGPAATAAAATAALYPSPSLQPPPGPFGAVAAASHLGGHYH
# Procedure, shortened: (§1)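 In yeast, human transcription factors were expressed with a GST fusion, then pulled down on glutathione beads and given DNA barcodes. Pooled with a tag-only sample, they were exposed to 200 nmole of a 16-mer random double-stranded DNA library (Tris/NaCl/DTT/glycerol buffer, room temperature, 30 min), washed, crosslinked with 0.1% formaldehyde, proximity-ligated using BsaI/T4 ligase for 1 h at 37 °C, PCR-amplified and read on an Illumina NextSeq500. Each hexamer's frequency of reads for a factor, divided by the matching frequency for the tag-only sample, gives the binding signal.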
# ETV5 = ETV5 (Homo sapiens, UniProt P41161 1-510); details: protein: recombinant; tags: N-terminal GST; dsDNA, one strand shown
# ETV5, sequence (P41161 whole entry): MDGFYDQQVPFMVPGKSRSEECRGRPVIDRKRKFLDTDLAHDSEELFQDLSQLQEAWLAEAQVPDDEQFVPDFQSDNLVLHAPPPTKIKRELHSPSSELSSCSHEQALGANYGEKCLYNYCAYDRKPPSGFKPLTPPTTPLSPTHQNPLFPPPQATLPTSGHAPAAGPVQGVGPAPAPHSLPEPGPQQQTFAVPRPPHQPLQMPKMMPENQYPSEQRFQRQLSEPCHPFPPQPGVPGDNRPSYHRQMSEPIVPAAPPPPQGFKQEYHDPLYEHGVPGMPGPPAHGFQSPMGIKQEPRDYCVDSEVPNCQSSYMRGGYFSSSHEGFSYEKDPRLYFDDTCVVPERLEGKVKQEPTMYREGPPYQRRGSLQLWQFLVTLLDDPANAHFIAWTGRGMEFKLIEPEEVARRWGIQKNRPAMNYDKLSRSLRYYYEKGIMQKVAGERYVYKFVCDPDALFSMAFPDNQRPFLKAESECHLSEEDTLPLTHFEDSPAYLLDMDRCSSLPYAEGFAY
# Procedure, shortened: as §1
# HSF1 = HSF1 (Homo sapiens, UniProt Q00613 1-529); details: protein: recombinant; tags: N-terminal GST; chain copies: 3; dsDNA, one strand shown
# HSF1, sequence (Q00613 whole entry): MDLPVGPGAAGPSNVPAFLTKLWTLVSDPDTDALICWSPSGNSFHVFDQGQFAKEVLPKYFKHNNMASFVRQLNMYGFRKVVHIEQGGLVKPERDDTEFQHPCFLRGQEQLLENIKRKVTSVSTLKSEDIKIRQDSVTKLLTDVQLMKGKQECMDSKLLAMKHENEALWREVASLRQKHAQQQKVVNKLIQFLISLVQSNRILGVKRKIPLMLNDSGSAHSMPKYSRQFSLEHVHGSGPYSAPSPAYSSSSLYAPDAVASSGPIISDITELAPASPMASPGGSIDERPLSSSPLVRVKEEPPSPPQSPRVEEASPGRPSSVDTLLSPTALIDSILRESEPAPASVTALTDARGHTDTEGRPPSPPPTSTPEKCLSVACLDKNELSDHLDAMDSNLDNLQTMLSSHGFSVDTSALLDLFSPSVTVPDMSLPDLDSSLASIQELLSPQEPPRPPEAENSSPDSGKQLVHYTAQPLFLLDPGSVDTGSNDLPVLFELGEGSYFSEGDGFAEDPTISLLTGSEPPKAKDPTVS
# Procedure, shortened: as §1
# SPIC = molecular target: T2, SPIC (Homo sapiens, UniProt Q8N5J4 1-248); details: protein: recombinant; tags: N-terminal GST; dsDNA, one strand shown
# T2 sequence: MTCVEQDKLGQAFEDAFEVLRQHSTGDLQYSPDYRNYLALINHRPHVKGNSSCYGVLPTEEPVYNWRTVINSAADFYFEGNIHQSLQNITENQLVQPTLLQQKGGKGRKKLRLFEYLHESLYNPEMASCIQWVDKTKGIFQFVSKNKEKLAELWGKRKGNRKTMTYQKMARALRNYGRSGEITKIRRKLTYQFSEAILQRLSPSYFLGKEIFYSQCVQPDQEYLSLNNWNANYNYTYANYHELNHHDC
# Procedure, shortened: as §1
# ELF4 = ELF4 (Homo sapiens, UniProt Q99607 1-663); details: protein: recombinant; tags: N-terminal GST; dsDNA, one strand shown
# ELF4, sequence (Q99607 whole entry): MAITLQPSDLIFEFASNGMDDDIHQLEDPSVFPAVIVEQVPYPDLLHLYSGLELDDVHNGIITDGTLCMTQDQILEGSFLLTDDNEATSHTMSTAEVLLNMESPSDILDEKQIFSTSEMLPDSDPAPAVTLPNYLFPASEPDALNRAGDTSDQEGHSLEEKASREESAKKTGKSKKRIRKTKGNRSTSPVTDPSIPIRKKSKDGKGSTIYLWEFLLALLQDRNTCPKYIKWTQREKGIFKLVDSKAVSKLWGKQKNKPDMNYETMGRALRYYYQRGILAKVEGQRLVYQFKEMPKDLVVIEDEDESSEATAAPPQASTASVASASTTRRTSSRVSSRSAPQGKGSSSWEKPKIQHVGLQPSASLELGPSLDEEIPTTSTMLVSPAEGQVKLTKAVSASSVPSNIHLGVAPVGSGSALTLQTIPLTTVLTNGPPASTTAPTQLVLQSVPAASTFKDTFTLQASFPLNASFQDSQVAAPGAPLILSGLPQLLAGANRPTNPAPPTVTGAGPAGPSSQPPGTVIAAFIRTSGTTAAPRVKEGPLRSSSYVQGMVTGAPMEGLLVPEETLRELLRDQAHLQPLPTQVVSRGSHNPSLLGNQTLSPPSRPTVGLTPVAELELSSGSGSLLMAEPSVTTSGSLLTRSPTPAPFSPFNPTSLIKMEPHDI
# Procedure, shortened: as §1
# ELK4 = molecular target: T3, ELK4 (Homo sapiens, UniProt P28324-2 1-405); details: protein: recombinant; tags: N-terminal GST; dsDNA, one strand shown
# T3 sequence: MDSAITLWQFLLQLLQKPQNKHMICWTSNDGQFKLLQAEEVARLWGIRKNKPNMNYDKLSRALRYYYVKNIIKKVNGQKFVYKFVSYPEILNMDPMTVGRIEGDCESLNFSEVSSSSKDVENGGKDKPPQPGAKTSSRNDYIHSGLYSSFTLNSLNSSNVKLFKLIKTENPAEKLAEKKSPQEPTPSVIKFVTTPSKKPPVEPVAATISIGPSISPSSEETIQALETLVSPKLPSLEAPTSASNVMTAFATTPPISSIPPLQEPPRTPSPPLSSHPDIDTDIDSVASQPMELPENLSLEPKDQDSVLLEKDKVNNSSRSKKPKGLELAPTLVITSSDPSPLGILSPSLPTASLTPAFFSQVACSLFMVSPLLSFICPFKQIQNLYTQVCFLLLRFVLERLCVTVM
# Procedure, shortened: as §1
# ETV2 = molecular target: T4, ETV2 (Homo sapiens, UniProt O00321 1-342); details: protein: recombinant; tags: N-terminal GST; dsDNA, one strand shown
# T4 sequence: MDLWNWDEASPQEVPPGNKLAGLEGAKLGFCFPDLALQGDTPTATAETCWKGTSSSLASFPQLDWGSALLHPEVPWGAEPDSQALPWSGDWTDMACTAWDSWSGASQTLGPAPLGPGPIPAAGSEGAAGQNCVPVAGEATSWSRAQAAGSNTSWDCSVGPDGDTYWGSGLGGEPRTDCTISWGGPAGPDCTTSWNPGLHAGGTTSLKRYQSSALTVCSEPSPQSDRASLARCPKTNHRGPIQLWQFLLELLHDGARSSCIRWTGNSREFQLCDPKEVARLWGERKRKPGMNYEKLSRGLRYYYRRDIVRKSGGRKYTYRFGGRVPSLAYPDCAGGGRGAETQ
# Procedure, shortened: as §1
# ELF3 = molecular target: T5, ELF3 (Homo sapiens, UniProt P78545 1-371); details: protein: recombinant; tags: N-terminal GST; dsDNA, one strand shown
# T5 sequence: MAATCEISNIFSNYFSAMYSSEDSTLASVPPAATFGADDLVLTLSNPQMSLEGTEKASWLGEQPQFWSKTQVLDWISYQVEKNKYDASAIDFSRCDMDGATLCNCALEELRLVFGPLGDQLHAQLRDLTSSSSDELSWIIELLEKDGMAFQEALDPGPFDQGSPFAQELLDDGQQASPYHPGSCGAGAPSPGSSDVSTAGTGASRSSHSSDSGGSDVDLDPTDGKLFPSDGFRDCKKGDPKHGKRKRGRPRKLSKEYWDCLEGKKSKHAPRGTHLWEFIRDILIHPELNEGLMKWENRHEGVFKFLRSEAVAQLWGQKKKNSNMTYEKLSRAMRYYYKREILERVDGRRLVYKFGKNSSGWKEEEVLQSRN
# Procedure, shortened: as §1
# CRX = CRX (Homo sapiens, UniProt O43186 1-299); details: protein: recombinant; tags: N-terminal GST; dsDNA, one strand shown
# CRX, sequence (O43186 whole entry): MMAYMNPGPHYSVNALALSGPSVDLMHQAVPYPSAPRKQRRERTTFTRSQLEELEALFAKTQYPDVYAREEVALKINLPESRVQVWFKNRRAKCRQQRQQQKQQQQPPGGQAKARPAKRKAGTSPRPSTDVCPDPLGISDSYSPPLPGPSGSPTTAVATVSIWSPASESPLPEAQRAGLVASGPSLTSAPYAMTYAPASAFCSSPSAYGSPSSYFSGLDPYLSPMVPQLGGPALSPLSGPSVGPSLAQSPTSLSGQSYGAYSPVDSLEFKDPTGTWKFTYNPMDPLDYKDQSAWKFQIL
# Procedure, shortened: as §1
sequence,measurement,setting,value
TTCCCT,binding signal,FEV,"1.64 fold enrichment (6-mer frequency, TF over GST control)"
same,binding signal,ETV5,"1.69 fold enrichment (6-mer frequency, TF over GST control)"
same,binding signal,HSF1,"1.52 fold enrichment (6-mer frequency, TF over GST control)"
same,binding signal,SPIC,"1.84 fold enrichment (6-mer frequency, TF over GST control)"
same,binding signal,ELF4,"1.79 fold enrichment (6-mer frequency, TF over GST control)"
same,binding signal,ELK4,"1.65 fold enrichment (6-mer frequency, TF over GST control)"
same,binding signal,ETV2,"1.62 fold enrichment (6-mer frequency, TF over GST control)"
same,binding signal,ELF3,"1.57 fold enrichment (6-mer frequency, TF over GST control)"
same,binding signal,CRX,"1.31 fold enrichment (6-mer frequency, TF over GST control)"
